Among all 310,000 compounds or so, about 14,000 (4.5%) showed an effect of 50% or more. Effects have a minus sign here. The sample holds strong results, similar compounds and a random draw of the others, so the mix is not that of the screen.
Each compound was assayed against human ether-à-go-go-related gene (hERG) potassium channel (human, UniProt Q12809) (assay: primary screen, population patch clamp on CHO cells stably expressing hERG; higher = less effect of the substance).
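Also: peak tail current of the secondary pulse compared with the same well before compound.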

Chain of human ether-à-go-go-related gene (hERG) potassium channel (Q12809 whole entry, looked up): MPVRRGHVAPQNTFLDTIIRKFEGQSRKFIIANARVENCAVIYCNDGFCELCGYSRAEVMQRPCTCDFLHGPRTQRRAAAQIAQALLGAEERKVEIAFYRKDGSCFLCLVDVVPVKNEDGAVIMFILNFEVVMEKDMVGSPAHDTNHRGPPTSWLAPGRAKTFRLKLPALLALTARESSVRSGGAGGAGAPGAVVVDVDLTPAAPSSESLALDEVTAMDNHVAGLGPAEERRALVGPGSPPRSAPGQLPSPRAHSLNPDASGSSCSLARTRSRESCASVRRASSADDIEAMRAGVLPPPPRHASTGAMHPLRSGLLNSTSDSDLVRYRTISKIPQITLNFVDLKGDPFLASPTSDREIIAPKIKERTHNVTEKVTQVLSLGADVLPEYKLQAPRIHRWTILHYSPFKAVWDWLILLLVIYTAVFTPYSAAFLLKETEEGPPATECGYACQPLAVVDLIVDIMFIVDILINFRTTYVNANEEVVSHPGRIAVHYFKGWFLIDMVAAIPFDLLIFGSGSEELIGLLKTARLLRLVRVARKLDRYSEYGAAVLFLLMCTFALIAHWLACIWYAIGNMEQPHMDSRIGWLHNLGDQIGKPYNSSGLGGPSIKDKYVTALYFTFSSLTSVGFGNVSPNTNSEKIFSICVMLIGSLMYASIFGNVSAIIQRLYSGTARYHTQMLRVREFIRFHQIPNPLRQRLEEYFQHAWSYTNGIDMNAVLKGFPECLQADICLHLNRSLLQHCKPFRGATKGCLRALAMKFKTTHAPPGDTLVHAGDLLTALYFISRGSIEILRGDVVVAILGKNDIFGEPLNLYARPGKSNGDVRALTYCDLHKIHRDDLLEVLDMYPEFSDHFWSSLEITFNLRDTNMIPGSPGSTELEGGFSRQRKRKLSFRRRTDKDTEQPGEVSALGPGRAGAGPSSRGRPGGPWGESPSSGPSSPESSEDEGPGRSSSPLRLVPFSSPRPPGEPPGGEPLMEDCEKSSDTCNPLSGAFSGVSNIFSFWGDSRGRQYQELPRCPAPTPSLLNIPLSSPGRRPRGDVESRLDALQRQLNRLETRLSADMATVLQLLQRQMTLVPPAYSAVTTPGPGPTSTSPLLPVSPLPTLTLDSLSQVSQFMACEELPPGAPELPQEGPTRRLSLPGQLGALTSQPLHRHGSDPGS

Going from `Cc1cc(C)c(NC(=O)NC(=O)c2ccc(F)cc2)c(C)n1` to `Cc1ccnc(NC(=O)c2cc3ccccc3oc2=O)c1`, the “hERG current change (%, negative = inhibition) at 10uM” value rises from -0.738% to 8.47%.

Going from `O=C(c1ccc2c(c1)OCO2)N(c1ccc(Cl)cc1)C1C=CS(=O)(=O)C1` (centres unmarked) to `Cc1ccc(N(C(=O)c2ccc3c(c2)OCO3)C2C=CS(=O)(=O)C2)cc1` (centres unmarked), the “hERG current change (%, negative = inhibition) at 10uM” value falls from -16.8% to -29.7%.

Going from `CC(C)c1ccc(N(C(=O)c2ccc3c(c2)OCO3)C2C=CS(=O)(=O)C2)cc1` (centres unmarked) to `CC(C)CN(C(=O)C1CC1)c1c(N)n(Cc2ccccc2)c(=O)[nH]c1=O`, the “hERG current change (%, negative = inhibition) at 10uM” value rises from -66.2% to 21.2%.

First: COc1ccccc1P(=O)(c1ccccc1)c1ccccc1NC(C)=O (centres unmarked)
Second: O=C(NNc1cccc(Cl)c1)c1cccnc1Oc1ccccc1
The “hERG current change (%, negative = inhibition) at 10uM” value of the first is higher: 14.3% for the first, -8.21% for the second.

Going from `CCOC(=O)c1sc(N(Cc2ccccc2)C(=O)CCl)nc1C` to `CCOC(=O)c1sc(N(Cc2ccccc2)C(=O)CN2C(=O)CN(C)C2=O)nc1C`, the “hERG current change (%, negative = inhibition) at 10uM” value falls from -6.21% to -59%.

First: CCOC(=O)c1sc(N(Cc2ccccc2)C(=O)COC(=O)c2ccccc2O)nc1C
Second: CCOc1ccccc1C(=O)NCCNC(=O)c1ccccc1OCC
The “hERG current change (%, negative = inhibition) at 10uM” value of the first is lower: -5.14% for the first, -2.01% for the second.

Compared with `CCOc1ccccc1C(=O)NCCCN1CCN(CCCNC(=O)c2ccccc2OCC)CC1`, `CCOc1ccccc1C(=O)NCCCCNC(=O)c1ccccc1OCC` is higher in “hERG current change (%, negative = inhibition) at 10uM” value: -53.3% for the first, -31.4% for the second.

First: O=C(NCCCN1CCN(Cc2ccccc2)CC1)c1nnc(Cc2c(F)cccc2Cl)o1
Second: CN1CCN(CCCNC(=O)c2nnc(Cc3c(F)cccc3Cl)o2)CC1
The “hERG current change (%, negative = inhibition) at 10uM” value of the first is lower: -63.1% for the first, -3.44% for the second.

Going from `O=C(NCCCN1CCN(CCCNC(=O)c2ccccc2F)CC1)c1ccccc1F` to `O=C(NCCCCNC(=O)c1ccccc1F)c1ccccc1F`, the “hERG current change (%, negative = inhibition) at 10uM” value rises from -53% to 14.8%.

Compared with `O=C(NCCCN1CCCC1=O)c1nnc(Cc2c(F)cccc2Cl)o1`, `Fc1cccc(Cl)c1CSc1nnc(CNc2ccccc2)o1` is lower in “hERG current change (%, negative = inhibition) at 10uM” value: 1.34% for the first, -21.5% for the second.

Going from `Cl.O=C(NCCN1CCN(c2ccccc2)CC1)c1ccccc1F` to `O=C1CCN(CCCc2ccccc2)CCN1[C@H](CO)c1ccccc1`, the “hERG current change (%, negative = inhibition) at 10uM” value falls from -11% to -29.7%.

Going from `CC1CCCC(C)N1C(=O)CSc1nnnn1Cc1ccccc1` (centres unmarked) to `Cn1c(=O)n(CC(N)=O)c(=O)c2c1nc1n2CCCN1Cc1ccccc1`, the “hERG current change (%, negative = inhibition) at 10uM” value rises from -3.54% to 14.8%.

Going from `COc1ccc(CC(=O)N/N=C/c2cccn2-c2ccc([N+](=O)[O-])cc2)cc1OC` to `CCOC(=O)Cc1ccc(NC(=O)c2ccccc2Br)cc1`, the “hERG current change (%, negative = inhibition) at 10uM” value rises from -37.9% to -7.9%.

Going from `CCN(CC(=O)NC1CC1)S(=O)(=O)c1ccccc1` to `CCCN1CCC(=O)N([C@H](CO)c2ccccc2)CC1`, the “hERG current change (%, negative = inhibition) at 10uM” value falls from 10% to 9.36%.

Compared with `Br.Cc1csc(=Nc2ccccc2)n1C`, `CCCN1CCC(=O)N([C@H](CO)Cc2ccccc2)CC1` is higher in “hERG current change (%, negative = inhibition) at 10uM” value: -2.07% for the first, 0.476% for the second.

Going from `COc1ccc2c(C)cc(SCC(=O)Nc3cccnc3Cl)nc2c1` to `Cc1cc(C)c(C(=O)CSc2nnc(C)s2)c(C)c1`, the “hERG current change (%, negative = inhibition) at 10uM” value rises from 10.3% to 18.2%.

First: Cc1cc(NS(=O)(=O)c2cccc([N+](=O)[O-])c2)no1
Second: O=S(=O)(c1ccc(Br)s1)N1CCN(c2ncccn2)CC1
The “hERG current change (%, negative = inhibition) at 10uM” value of the first is higher: 28.8% for the first, -3.42% for the second.

Compared with `CC(C)C[C@@H](CO)N1CCN(CC(C)C)CCC1=O`, `CCCN1CCC(=O)N([C@H](CO)CC(C)C)CC1` is higher in “hERG current change (%, negative = inhibition) at 10uM” value: 4.64% for the first, 20% for the second.

Compared with `CC(C)CN1CCC(=O)N(CCO)CC1`, `CCCN1CCC(=O)N(CCO)CC1` is lower in “hERG current change (%, negative = inhibition) at 10uM” value: 1.33% for the first, -3.79% for the second.

Compared with `CCCCCCCN1CCC(=O)N(CCO)CC1`, `CCCCCCCN1CCC(=O)N([C@H](CO)CC(C)C)CC1` is lower in “hERG current change (%, negative = inhibition) at 10uM” value: -54.3% for the first, -63% for the second.

First: CCCCCCCN1CCC(=O)N([C@H](CO)c2ccccc2)CC1
Second: CCCCCCCN1CCC(=O)N([C@H](CO)Cc2ccccc2)CC1
The “hERG current change (%, negative = inhibition) at 10uM” value of the first is higher: -63.7% for the first, -78.8% for the second.

Going from `O=C1CCN(CCCc2ccccc2)CCN1[C@H](CO)Cc1ccccc1` to `Nc1ccccc1-c1nnc2n1CCCCC2`, the “hERG current change (%, negative = inhibition) at 10uM” value rises from -40.6% to 25.8%.

Source: paper PMC4336329 (PLoS ONE, 2015)
